Test results taken from PubChem BioAssay (NCATS).
Values joined by “and” are separate entries in the source; they are usually repeats but may differ in a detail not shown here. Identical values can stand only once. Results filed as inconclusive are left out. Active and inactive are the calls of the source. Unless noted, calls come from the whole dose curve.

Tests used:
[1] = biological target: Peroxisome proliferator-activated receptor delta (Homo sapiens) (UniProt Q03181); test: qHTS assay for small molecule agonists of peroxisome proliferator-activated receptor delta signaling (AID 588534);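 note: 0% = DMSO basal wells and 100% = positive control agonist at 10 µM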
Peroxisome proliferator-activated receptor delta (Homo sapiens), sequence (Q03181 whole entry, looked up): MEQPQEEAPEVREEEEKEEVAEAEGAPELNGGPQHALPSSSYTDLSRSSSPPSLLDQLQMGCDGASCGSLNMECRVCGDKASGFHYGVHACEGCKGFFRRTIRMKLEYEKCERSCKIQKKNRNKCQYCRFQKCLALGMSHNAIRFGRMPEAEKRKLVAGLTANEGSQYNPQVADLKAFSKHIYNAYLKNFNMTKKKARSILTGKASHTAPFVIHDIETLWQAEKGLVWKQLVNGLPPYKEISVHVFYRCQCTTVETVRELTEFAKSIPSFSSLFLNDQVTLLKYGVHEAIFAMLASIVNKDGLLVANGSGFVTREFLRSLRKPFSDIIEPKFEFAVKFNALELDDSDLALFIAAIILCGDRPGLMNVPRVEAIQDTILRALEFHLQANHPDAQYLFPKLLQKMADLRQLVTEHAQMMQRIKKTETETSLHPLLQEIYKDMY
Summary of the method: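 EC50 and efficacy values derive from Hill fits of a concentration series in a beta-lactamase reporter cell assay. Exposure is 18 hrs at 37 C, with CCF4 fluorescence as the readout.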

[2] = qHTS for Inhibitors of the Functional Ribonucleoprotein Complex (vRNP) of Lassa (LASV) Arenavirus: LASV Primary Screen - GLuc reporter signal (AID 1347082; calls by dose curve; tested in HEK293 reporter line; note: % is set by controls: 0 for no effect and ±100 for the full control effect; nearly all actives have a fitted effect of over 60% in size)
[3] = qHTS for Inhibitors of the Functional Ribonucleoprotein Complex (vRNP) of Lassa (LASV) Arenavirus: Viability assay - alamar blue signal for LASV Primary Screen (AID 1347083; calls by dose curve; tested in HEK293 reporter line; note: % is set by controls: 0 for no effect and ±100 for the full control effect; nearly all actives have a fitted effect of over 80% in size)
[4] = qHTS for Inhibitors of the Functional Ribonucleoprotein Complex (vRNP) of Lymphocytic Choriomeningitis Arenaviruses (LCMV): Viability assay - alamar blue signal for LCMV Primary Screen (AID 1347085; calls by dose curve; tested in HEK293 reporter line; note: % is set by controls: 0 for no effect and ±100 for the full control effect; nearly all actives have a fitted effect of over 80% in size)
[5] = biological target: Nucleoprotein (Lymphocytic choriomeningitis virus (strain Armstrong)) (UniProt P09992); test: qHTS for Inhibitors of the Functional Ribonucleoprotein Complex (vRNP) of Lymphocytic Choriomeningitis Arenaviruses (LCMV): LCMV Primary Screen - GLuc reporter signal (AID 1347086); note: % is set by controls: 0 for no effect and ±100 for the full control effect; nearly all actives have a fitted effect of over 70% in size
Nucleoprotein (Lymphocytic choriomeningitis virus (strain Armstrong)), sequence (P09992 whole entry, looked up): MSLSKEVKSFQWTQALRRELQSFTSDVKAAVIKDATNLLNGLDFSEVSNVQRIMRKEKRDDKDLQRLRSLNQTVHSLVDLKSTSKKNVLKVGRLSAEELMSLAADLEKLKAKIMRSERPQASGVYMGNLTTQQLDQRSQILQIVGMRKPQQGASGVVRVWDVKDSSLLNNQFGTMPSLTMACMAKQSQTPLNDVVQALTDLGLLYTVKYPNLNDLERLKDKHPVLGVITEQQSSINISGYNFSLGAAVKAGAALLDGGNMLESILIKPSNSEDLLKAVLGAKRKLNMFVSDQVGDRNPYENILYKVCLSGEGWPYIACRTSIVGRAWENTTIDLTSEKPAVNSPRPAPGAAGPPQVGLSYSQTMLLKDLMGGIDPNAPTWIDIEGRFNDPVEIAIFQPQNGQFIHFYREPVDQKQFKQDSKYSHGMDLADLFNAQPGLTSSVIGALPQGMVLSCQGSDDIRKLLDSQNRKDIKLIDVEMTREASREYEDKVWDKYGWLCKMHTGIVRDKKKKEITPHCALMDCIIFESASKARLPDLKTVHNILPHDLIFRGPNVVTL

[6] = biological target: Bile acid receptor (Homo sapiens) (UniProt Q96RI1); test: qHTS assay for small molecule agonists of farnesoid X receptor signaling (AID 588527); conditions: HEK293T FXR-UAS-bla, beta-lactamase ratio, 16 h; activation: stronger effect = higher value;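 note: 0% = vehicle basal and 100% = reference agonist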
Bile acid receptor (Homo sapiens), sequence (Q96RI1 whole entry, looked up): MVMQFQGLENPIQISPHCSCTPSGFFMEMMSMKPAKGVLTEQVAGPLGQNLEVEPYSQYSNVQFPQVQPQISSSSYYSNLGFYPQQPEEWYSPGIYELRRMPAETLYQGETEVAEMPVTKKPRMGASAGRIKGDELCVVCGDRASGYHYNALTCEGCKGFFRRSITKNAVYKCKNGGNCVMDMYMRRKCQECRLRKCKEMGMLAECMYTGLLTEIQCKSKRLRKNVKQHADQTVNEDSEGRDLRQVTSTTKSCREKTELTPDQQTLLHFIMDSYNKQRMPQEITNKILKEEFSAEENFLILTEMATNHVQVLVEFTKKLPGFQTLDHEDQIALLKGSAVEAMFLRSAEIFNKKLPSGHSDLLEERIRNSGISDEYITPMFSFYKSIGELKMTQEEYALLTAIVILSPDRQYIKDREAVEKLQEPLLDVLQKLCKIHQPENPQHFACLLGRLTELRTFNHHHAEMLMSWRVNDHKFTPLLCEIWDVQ
Summary of the method: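 Agonist-mode beta-lactamase reporter in GeneBLAzer FXR-UAS-bla HEK293T cells, titration up to 92 uM, 16 h exposure at 37 C, CCF4 fluorescence. Response scaled to DMSO (0%) and 100 uM chenodeoxycholic acid (100%), then Hill-fitted for EC50 and efficacy.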

[7] = qHTS profiling of the MIPE4 collection as inhibitors of Plasmodium falciparum (3D7) proliferation (AID 743344; call rule not given here;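 note: scaled between DMSO vehicle wells and 0.29 µM artemisinin as full inhibition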); conditions: P. falciparum 3D7 in erythrocytes, SYBR Green DNA fluorescence, 72 h; at 28.5 µM (top of the series) unless noted
Summary of the method: (§1)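 Parasite DNA was quantified by SYBR Green I fluorescence (ex 485, em 535 nm) after overnight lysis in saponin/Triton buffer at room temperature. Cultures at 0.3% parasitemia and 2.5% hematocrit were first exposed to compound for 72 h at 37 C; signals were normalised to artemisinin (0.29 uM) and vehicle wells.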

[8] = qHTS profiling of the MIPE4 collection as inhibitors of Plasmodium falciparum (DD2) proliferation (AID 743345; call rule not given here); conditions: P. falciparum Dd2 in erythrocytes, SYBR Green DNA, 72 h; at 28.5 µM (top of the series) unless noted
Summary of the method: as §1

[9] = qHTS profiling of the MIPE4 collection as inhibitors of Plasmodium falciparum (DD2) proliferation (Rep 2) (AID 743346; call rule not given here); conditions: P. falciparum Dd2 in erythrocytes, SYBR Green DNA, 72 h; at 28.5 µM (top of the series) unless noted
Summary of the method: as §1

[10] = MultiTox-Fluor Cytotoxicity Assay - LYMP1-002 - Dead Cells (AID 960; active = well fitted curve in the direction sought with a large enough effect; an effect the other way counts as inactive or inconclusive; note: potency is the fitted concentration of half-maximal effect; nearly all actives have a fitted effect of over 60% in size)
Summary of the method: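 Concentration-dependent increases in membrane-leaked protease activity are quantified in LYMP1-002 cells after 16 hr treatment; values are normalized against DMSO and tetraoctylammonium bromide (15 uM) controls and AC50 derived by Hill modeling.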

[11] = biological target: Glucocorticoid receptor (Homo sapiens) (UniProt P04150); test: qHTS assay for small molecule agonists of glucocorticoid receptor signaling (AID 588532; active = well fitted curve in the direction sought with a large enough effect in the signal ratio, with a control signal flat; the % refers to the signal ratio;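 note: 100% = dexamethasone at 0.1 µM and 0% = DMSO only wells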); conditions: HeLa MMTV-bla, beta-lactamase ratio, agonist, 18 h; stronger effect = higher value; percent of dexamethasone control, DMSO zero
Glucocorticoid receptor (Homo sapiens), sequence (P04150 whole entry, looked up): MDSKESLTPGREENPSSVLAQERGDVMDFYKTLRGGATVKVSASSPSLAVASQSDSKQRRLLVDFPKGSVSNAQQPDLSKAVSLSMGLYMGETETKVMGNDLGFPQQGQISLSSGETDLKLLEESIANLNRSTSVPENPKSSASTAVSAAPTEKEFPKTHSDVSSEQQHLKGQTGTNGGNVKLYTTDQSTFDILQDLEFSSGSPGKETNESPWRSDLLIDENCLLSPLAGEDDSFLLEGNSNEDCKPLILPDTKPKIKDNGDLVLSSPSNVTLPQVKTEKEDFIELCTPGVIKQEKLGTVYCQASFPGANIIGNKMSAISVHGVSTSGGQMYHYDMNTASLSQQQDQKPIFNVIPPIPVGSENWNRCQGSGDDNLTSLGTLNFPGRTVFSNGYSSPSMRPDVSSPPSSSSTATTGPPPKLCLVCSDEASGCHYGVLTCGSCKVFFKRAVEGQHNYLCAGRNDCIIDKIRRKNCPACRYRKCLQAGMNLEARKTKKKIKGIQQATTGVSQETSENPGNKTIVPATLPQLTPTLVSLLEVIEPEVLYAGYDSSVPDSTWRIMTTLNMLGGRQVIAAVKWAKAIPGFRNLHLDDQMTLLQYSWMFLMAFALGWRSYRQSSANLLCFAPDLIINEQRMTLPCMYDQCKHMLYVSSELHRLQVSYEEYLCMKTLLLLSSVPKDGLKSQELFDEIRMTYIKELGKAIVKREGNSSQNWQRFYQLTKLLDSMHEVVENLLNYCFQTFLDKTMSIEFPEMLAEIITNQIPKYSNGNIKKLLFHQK
Summary of the method: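 MMTV-bla HeLa beta-lactamase reporter cells in 1% charcoal/dextran FBS medium, compounds up to 92 uM for 18 h at 37 C, CCF4 readout; normalized to 0.1 uM dexamethasone (100%), EC50 and efficacy from Hill fits.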

[12] = biological target: Vitamin D3 receptor (Homo sapiens) (UniProt P11473); test: qHTS assay for small molecule agonists of vitamin D receptor signaling (AID 588543);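 note: 0% = DMSO basal and 100% = reference agonist control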
Vitamin D3 receptor (Homo sapiens), sequence (P11473 whole entry, looked up): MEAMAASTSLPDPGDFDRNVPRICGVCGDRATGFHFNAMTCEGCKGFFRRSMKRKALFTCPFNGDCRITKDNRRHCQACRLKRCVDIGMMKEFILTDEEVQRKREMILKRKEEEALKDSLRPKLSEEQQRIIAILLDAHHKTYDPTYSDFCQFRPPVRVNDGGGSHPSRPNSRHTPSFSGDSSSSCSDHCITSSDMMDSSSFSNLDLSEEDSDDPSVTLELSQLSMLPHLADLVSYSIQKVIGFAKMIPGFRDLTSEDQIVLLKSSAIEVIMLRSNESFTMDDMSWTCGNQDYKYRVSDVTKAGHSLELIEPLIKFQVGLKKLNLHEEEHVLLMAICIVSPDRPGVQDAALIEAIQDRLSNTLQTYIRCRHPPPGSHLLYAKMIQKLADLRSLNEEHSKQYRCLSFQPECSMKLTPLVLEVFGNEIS
Summary of the method: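 Measured: β-lactamase reporter activity (CCF4, 405 nm excitation, 460/530 nm emission) in HEK293T VDR-UAS-bla cells after 16 h compound exposure at 37 °C. Normalization against 50 nM 1α,25-dihydroxyvitamin D3 and DMSO; Hill-fit EC50.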

[13] = biological target: Voltage-gated inwardly rectifying potassium channel KCNH2 (Homo sapiens) (UniProt Q12809); test: qHTS Assay for Small Molecule Inhibitors of the Human hERG Channel Activity (AID 588834; active = well fitted curve in the direction sought with a large enough effect; an effect the other way counts as inactive or inconclusive;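 note: potency is the fitted concentration of half-maximal effect; lower thallium flux fluorescence means stronger hERG block; nearly all actives have a fitted effect of over 50% in size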)
Voltage-gated inwardly rectifying potassium channel KCNH2 (Homo sapiens), sequence (Q12809 whole entry, looked up): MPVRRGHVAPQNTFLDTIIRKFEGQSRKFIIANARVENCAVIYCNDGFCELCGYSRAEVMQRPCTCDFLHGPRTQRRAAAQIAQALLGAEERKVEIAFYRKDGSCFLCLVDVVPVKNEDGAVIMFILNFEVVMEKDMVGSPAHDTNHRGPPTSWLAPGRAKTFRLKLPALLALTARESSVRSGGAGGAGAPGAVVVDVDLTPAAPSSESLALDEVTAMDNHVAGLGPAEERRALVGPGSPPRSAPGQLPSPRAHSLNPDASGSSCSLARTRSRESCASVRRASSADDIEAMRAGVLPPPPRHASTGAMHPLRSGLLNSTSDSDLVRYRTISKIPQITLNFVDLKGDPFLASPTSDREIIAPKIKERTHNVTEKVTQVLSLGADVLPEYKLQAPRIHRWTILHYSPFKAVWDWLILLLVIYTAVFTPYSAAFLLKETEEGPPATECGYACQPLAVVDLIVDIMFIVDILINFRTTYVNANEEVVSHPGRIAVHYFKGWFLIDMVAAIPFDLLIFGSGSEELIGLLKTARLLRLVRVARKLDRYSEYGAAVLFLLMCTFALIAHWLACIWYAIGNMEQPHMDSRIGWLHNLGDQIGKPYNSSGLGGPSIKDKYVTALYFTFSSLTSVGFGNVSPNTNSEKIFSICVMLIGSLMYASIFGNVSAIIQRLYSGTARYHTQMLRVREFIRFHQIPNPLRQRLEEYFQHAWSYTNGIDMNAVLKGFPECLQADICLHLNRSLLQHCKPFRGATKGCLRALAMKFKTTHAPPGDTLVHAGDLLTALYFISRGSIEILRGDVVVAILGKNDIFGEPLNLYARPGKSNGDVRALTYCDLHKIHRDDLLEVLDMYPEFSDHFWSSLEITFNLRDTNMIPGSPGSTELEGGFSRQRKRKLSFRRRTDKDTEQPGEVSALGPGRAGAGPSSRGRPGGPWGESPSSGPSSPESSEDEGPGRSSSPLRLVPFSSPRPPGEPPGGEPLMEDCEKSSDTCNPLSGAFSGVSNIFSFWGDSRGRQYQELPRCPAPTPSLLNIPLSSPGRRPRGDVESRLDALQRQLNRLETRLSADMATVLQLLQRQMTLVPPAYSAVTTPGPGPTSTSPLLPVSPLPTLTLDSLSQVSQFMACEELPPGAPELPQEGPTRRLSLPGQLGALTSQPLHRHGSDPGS
Summary of the method: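 Homogeneous FluxOR thallium flux assay using hERG-expressing U2OS cells (BacMam). Compound treatment about 10 minutes preceded stimulation; reduced fluorescence taken as channel block.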

[14] = qHTS assay for small molecule agonists of the antioxidant response element (ARE) signaling pathway (AID 651741; active = well fitted activation curve with a large enough effect in the signal ratio; the % refers to the signal ratio; note: potency is the fitted concentration of half-maximal effect; for activation: % of control where 0% means no effect)
Summary of the method: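 HepG2 ARE-bla reporter cells, 2,000/well; 5 h settle at 37 C/5% CO2; compound pin transfer (23 nL, DMSO); 16 h at 37 C; LiveBLAzer B/G FRET substrate, 2 h RT; fluorescence intensity read.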

[15] = qHTS assay for small molecule activators of the nuclear factor-kappa B (NF-kB) signaling pathway (AID 651749; active = well fitted activation curve with a large enough effect in the signal ratio; the % refers to the signal ratio; note: % of control where 0% means no effect); conditions: NF-kB-bla ME-180 cells, beta-lactamase FRET ratio, 16 h; activation: stronger effect = higher value
Summary of the method: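 NF-kB-bla ME-180 cells, 2,000/well; 23 nL compound or DMSO pinned; 16 hr, 37C/5% CO2; beta-lactamase FRET read-out.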

[16] = qHTS assay for environmental chemicals that activate the Aryl hydrocarbon Receptor (AhR) signaling pathway (AID 651777; active = well fitted curve in the direction sought with a large enough effect; an effect the other way counts as inactive or inconclusive; note: % of control where 0% means no effect; nearly all actives have a fitted effect of over 15% in size); conditions: 1A2-DRE human hepatoma cells, luciferase, 24 h; activation: stronger effect = higher value
Summary of the method: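 Luminescence read-out: One-Glo added for 30 min at RT after 24 hr compound treatment (37 C, 5% CO2) of human hepatoma cells expressing a DRE/CYP1A2 promoter–luciferase reporter; increased signal indicates AhR activation.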

[17] = biological target: Peroxisome proliferator-activated receptor alpha (Homo sapiens) (UniProt Q07869); test: qHTS assay for small molecule agonists of the peroxisome proliferator-activated receptor alpha (PPARalpha) signaling pathway (AID 651778; active = well fitted curve in the direction sought with a large enough effect; an effect the other way counts as inactive or inconclusive; note: % of control where 0% means no effect); conditions: PathHunter PPARalpha complementation, chemiluminescence, 6 h; stronger effect = higher value
Peroxisome proliferator-activated receptor alpha (Homo sapiens), sequence (Q07869 whole entry, looked up, the tested form may be a part): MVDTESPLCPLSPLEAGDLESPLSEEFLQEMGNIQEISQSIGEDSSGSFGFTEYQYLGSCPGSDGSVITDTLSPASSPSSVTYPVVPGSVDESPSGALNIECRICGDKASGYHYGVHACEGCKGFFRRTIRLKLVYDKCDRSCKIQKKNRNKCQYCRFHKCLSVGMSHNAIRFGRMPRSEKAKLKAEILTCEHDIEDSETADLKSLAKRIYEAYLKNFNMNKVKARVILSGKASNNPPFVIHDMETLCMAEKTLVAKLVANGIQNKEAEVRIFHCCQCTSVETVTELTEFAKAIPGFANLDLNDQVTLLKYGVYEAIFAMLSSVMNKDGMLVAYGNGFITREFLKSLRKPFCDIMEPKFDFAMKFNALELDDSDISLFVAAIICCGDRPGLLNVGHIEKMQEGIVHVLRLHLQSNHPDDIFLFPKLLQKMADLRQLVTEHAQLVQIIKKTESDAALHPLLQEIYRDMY
Summary of the method: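 Enzyme-fragment complementation assay in which ligand-bound PPARalpha translocates and forms an active enzyme that generates chemiluminescence. Cells were plated overnight, exposed to compound for 6 hr at 37 C, and then given detection reagent for 60 min at room temperature.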

[18] = qHTS profiling for inhibitors of Plasmodium falciparum (3D7) proliferation (AID 743322);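 note: infected erythrocytes exposed to compound for 72 h before lysis; 100% = DMSO vehicle wells and 0% = 0.29 µM artemisinin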; conditions: P. falciparum 3D7 proliferation; at 28.7 µM (top of the series)
Summary of the method: as §1

[19] = qHTS profiling for inhibitors of Plasmodium falciparum (DD2) proliferation (AID 743323; call rule not given here); conditions: lower = more inhibition; at 28.7 µM (top of the series)
Summary of the method: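 Parasite DNA quantified by SYBR Green fluorescence (ex 485, em 535 nm) after saponin/Triton lysis and overnight dark incubation. Cultures: 0.3% parasitemia, 2.5% hematocrit, 72 h, 37 C; data scaled between DMSO and 0.29 uM artemisinin.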

[20] = qHTS profiling for inhibitors of Plasmodium falciparum (HB3) proliferation (AID 743324; active = well fitted curve in the direction sought with a large enough effect; an effect the other way counts as inactive or inconclusive;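 note: 100% = DMSO vehicle wells and 0% = artemisinin-treated control wells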); conditions: Plasmodium falciparum HB3 blood-stage proliferation; at 28.7 µM (top of the series)
Summary of the method: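 SYBR Green fluorescence (485 ex/535 em) of lysed cultures, incubated overnight at room temperature in the dark, quantifies parasite DNA. Infected erythrocytes at 0.3% parasitemia and 2.5% hematocrit were exposed 72 h; values normalized to DMSO and 0.29 uM artemisinin controls.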

[21] = qHTS profiling of the MIPE4 collection as inhibitors of Plasmodium falciparum (HB3) proliferation (AID 743347; call rule not given here;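 note: plate controls were DMSO vehicle wells for no effect and artemisinin wells for full effect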); conditions: P. falciparum HB3 in erythrocytes, SYBR Green DNA, 72 h; at 28.5 µM (top of the series) unless noted
Summary of the method: as §1

[22] = biological target: Cytochrome P450 3A4 (Homo sapiens) (UniProt P08684); test: qHTS Assay for Inhibitors and Substrates of Cytochrome P450 3A4 (AID 884; active = well fitted curve in the direction sought with a large enough effect; an effect the other way counts as inactive or inconclusive; note: potency is the fitted concentration of half-maximal effect; nearly all actives have a fitted effect of over 50% in size)
Cytochrome P450 3A4 (Homo sapiens), sequence (P08684 whole entry, looked up): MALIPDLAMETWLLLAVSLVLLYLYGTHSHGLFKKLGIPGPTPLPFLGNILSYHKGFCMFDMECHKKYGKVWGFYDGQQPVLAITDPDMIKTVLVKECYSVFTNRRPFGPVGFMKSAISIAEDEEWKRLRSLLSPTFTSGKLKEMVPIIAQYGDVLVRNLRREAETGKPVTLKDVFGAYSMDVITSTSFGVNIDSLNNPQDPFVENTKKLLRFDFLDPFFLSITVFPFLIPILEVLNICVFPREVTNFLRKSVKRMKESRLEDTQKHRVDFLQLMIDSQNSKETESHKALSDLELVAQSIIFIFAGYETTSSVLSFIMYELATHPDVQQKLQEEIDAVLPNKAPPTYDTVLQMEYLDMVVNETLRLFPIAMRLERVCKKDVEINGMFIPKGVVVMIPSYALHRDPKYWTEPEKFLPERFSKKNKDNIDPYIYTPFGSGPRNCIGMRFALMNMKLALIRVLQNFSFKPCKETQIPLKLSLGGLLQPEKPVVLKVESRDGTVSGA
Summary of the method: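 Luminescent readout of luciferin produced by CYP3A4 (20 nM) dealkylation of Luciferin-PPXE, 25 uM (its KM). NADPH-driven reaction ran 60 min at RT after 10 min compound preincubation; data scaled to 57 uM ketoconazole as 100% inhibition.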

C=CCCCCCCCCCCCC
inactive: Potency [1] | Potency [2] | Potency [3] | Potency [4] | Potency [5]

CC(=O)c1ccccn1
inactive: activation [6] -4.62% | Potency [1] | Potency [2] | Potency [3] | Potency [4] | Potency [5]

CCC(CC)[C@H](NC(C)=O)[C@@H]1[C@H](O)[C@@H](C(=O)O)C[C@@H]1N=C(N)N
inactive: Potency [2] | Potency [3] | Potency [4] | Potency [5]
81.5%: parasite growth, % of DMSO control [7]
112%: parasite growth, % of control (lower = inhibition) [9]
98.5%: parasite growth remaining, % of DMSO control (lower = more inhibition) [8]

C1CCC2(CCCCO2)OC1
inactive: Potency [1] | Potency [2] | Potency [3] | Potency [4] | Potency [5]

c1ccc(Nc2cccc3ccccc23)cc1
active: Potency [10] 31.6 µM | Potency [13] 28.2 µM | Potency [14] 42.2 µM and 24.3 µM
inactive: activation [11] 4.55% | Potency [1] | Potency [12] | activation [15] -0.293% | activation [16] 4.97% | max response [17] -0.23% | Potency [2] | Potency [3] | Potency [4] | Potency [5]

CC1=C(/C=C/C(C)=C/C=C/C(C)=C\C=O)C(C)(C)CCC1
inactive: activation [6] 25.7% | Potency [1] | Potency [2] | Potency [3] | Potency [4] | Potency [5]

CCCCCCCCCCCCCCCCCC(N)=O
inactive: activation [6] 1.8% | Potency [1] | Potency [2] | Potency [3] | Potency [4] | Potency [5]

C[C@H]1[C@H](NC(=O)C(=NOC(C)(C)C(=O)O)c2csc(N)n2)C(=O)N1S(=O)(=O)O
91.7%: parasite growth remaining, % of DMSO control (lower = more inhibition) [8]
inactive: Potency [2] | Potency [3] | Potency [4] | Potency [5]
97.7%: parasite growth, % of DMSO control [7]

CCCCC(CC)C(=O)O (centres undefined)
inactive: Potency [1] | Potency [2] | Potency [3] | Potency [4] | Potency [5]

O=C(OCc1ccccc1)c1ccccc1O
inactive: Potency [1] | Potency [2] | Potency [3] | Potency [4] | Potency [5]

COC(=O)c1ccc(C)cc1
inactive: activation [6] -0.0429% | Potency [1] | Potency [2] | Potency [3] | Potency [4] | Potency [5]

CC/C=C\CCOC(=O)c1ccccc1O
inactive: Potency [1] | Potency [2] | Potency [3] | Potency [4] | Potency [5]

C=CC(=C)CCC=C(C)C
inactive: Potency [1] | Potency [2] | Potency [3] | Potency [4] | Potency [5]

CC(=O)OC/C=C(\C)CCC=C(C)C
inactive: Potency [1] | Potency [2] | Potency [3] | Potency [4] | Potency [5]

CCCCCCC(=O)O
inactive: activation [6] -0.812% | Potency [1] | Potency [2] | Potency [3] | Potency [4] | Potency [5]

CNC1[C@H](O)C(O[C@@H]2C(O)C(O[C@H]3O[C@H]([C@@H](C)NC)CC[C@H]3N)[C@@H](N)C[C@H]2N)OC[C@]1(C)O (some centres undefined)
103%: parasite growth remaining, % of DMSO control (lower = more inhibition) [8]
inactive: Potency [2] | Potency [3] | Potency [4] | Potency [5]
93.1%: parasite growth, % of DMSO control [7]

CC(C)CCCCCCCCCCCCCCC(=O)O
inactive: Potency [1] | Potency [2] | Potency [3] | Potency [4] | Potency [5]

CCNc1nc(N)nc(Cl)n1
inactive: Potency [1] | Potency [2] | Potency [3] | Potency [4] | Potency [5]

CCCCCCCCCC(C)=O
inactive: Potency [1] | Potency [2] | Potency [3] | Potency [4] | Potency [5]

CC(=O)N(O)CCCP(=O)(O)O
13%: growth, % of control [21]
10.8%: activity, percent of control [19]
18.6%: parasite growth remaining, % of DMSO control (lower = more inhibition) [8]
13.5%: remaining parasite growth % (stronger effect = lower value) [18]
inactive: Potency [2] | Potency [3] | Potency [4] | Potency [5]
8.45%: remaining proliferation (% of control), lower = more inhibition [20]
13.6%: parasite growth, % of DMSO control [7]

c1ccc(CSCc2ccccc2)cc1
inactive: Potency [1] | Potency [2] | Potency [3] | Potency [4] | Potency [5]

CCCCCCCCCCCCCCC
inactive: Potency [1] | Potency [2] | Potency [3] | Potency [4] | Potency [5]

CCCCCCCCCCCCCCCC
inactive: Potency [1] | Potency [2] | Potency [3] | Potency [4] | Potency [5]

C=CCOC(=O)c1ccccc1C(=O)OCC=C
active: Potency [22] 5.01 µM
inactive: activation [6] -3.26% and 2.9% | Potency [14] | Potency [2] | Potency [3] | Potency [4] | Potency [5]

CC(C)=CCCC(C)CCO (centres undefined)
inactive: Potency [1] | Potency [2] | Potency [3] | Potency [4] | Potency [5]

CC(=O)OCCC(C)C
inactive: Potency [1] | Potency [2] | Potency [3] | Potency [4] | Potency [5]
